Laboratory results from PubChem BioAssay (NCI).
This is part of a sample that, as a whole, favours compounds with a hit. Of some 79,000 tested, about 15% had one in any assay. Values without a mark were called inactive. Active and inactive are the calls of the source. Cut-off read from the data, not from the text of the source: active = growth inhibition above about 70%; inactive = the rest.

Test: NCI Yeast Anticancer Drug Screen. Data for the wt2 strain (AID 169);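 note: 0% = growth of vehicle-treated yeast cultures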
Conditions: S. cerevisiae wt2 strain growth inhibition, hits give high values
Description: Growth inhibition of yeast strains with defined genetic alterations is measured as a screen for potential anti-cancer activity. Selected strains with alterations in DNA damage repair or cell cycle control were exposed to compounds and growth inhibition was measured relative to vehicle treated controls. The strain used in this assay is wt2

Row | SMILES | growth inhibition (at 1.2 µM) [%] | growth inhibition (at 3.7 µM) [%] | growth inhibition (at 11.0 µM) | growth inhibition (at 33.0 µM) | growth inhibition (at 100.0 µM)
1 | Cc1ccc(S(=O)(=O)Nc2ccc3c(c2)C(O)c2ccccc2-3)cc1 (stereo not given) | -6 | -7 | -2% | 75% (active) | 43%
2 | Cc1ccc(Nc2n[nH]c(=S)s2)cc1 | -12 | -6 | -17% | 47% | 92% (active)
3 | O=C(/C=C/c1cccc2ccccc12)c1ccc(Cl)cc1 | -25 | -19 | -28% | -33% | -33%
4 | COc1cc(CNc2ccc(C(C)C)cc2)cc(OC)c1OC | -1 | -26 | -9% | -20% | 69%
5 | CCOC(=O)[C@]1(Br)CC[C@@]1(Br)C(=O)OCC | -67 | -48 | 6% | 98% (active) | 100% (active)
6 | Cc1ccc(S(=O)(=O)N/N=C/C2(c3ccccc3)c3ccccc3-c3ccccc32)cc1 | -8 | 18 | 76% (active) | 91% (active) | 80% (active)
7 | CCCCC(CC)C(=O)Oc1ccc(C(=O)c2ccccc2)c(O)c1 (stereo not given) | -18 | -7 | -4% | 37% | 97% (active)
8 | COc1ccc(S(=O)(=O)N/N=C\c2cc([N+](=O)[O-])cc(I)c2O)c(OC)c1OC | -7 | -7 | -6% | 15% | 93% (active)
